Measurements reported in PubChem BioAssay (NCI).
“And” between values parts separate entries of the source, which are not always exact repeats. Equal values may be shown once. About 83,000 compounds went through this panel and 20% of them were active in at least one assay; those are over-represented in the sample as a whole.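 Results are percent growth after 48 hours of single-concentration exposure. 100 means growth as in untreated cells, lower positive values show inhibition; negative values down to -100 show cell death.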 The source made the active and inactive calls. How the source made its calls: active means growth percent below 10; inactive means the rest.

Legend:
Assay in all cases: NCI-60 one-dose screen, 48 h (100 = growth as untreated, 0 = no growth, -100 = all killed)
[1] = tested on: NCI-H23 lung
[2] = tested on: NCI-H226 lung
[3] = tested on: NCI-H322M lung
[4] = tested on: HOP-62 NSCLC
[5] = tested on: NCI-H460 lung
[6] = tested on: HOP-92 NSCLC
[7] = tested on: NCI-H522 lung
[8] = tested on: A549/ATCC NSCLC
[9] = tested on: 786-0 renal
[10] = tested on: COLO 205 colon
[11] = tested on: DU-145 prostate
[12] = tested on: K-562 leukemia
[13] = tested on: MALME-3M melanoma
[14] = tested on: MDA-MB-231 breast
[15] = tested on: RXF 393 renal
[16] = tested on: SF-268 CNS
[17] = tested on: SF-295 CNS
[18] = tested on: SF-539 CNS
[19] = tested on: UACC-257 melanoma
[20] = tested on: M14 melanoma

Measured: growth

CC(C)Cc1ccc(C(C)C(=O)NCc2ccc(Cn3c(=O)sn(CCCCl)c3=O)cc2)cc1 (stereo not given)
105% (inactive) and -77.6% (active): [6]; 10 µM unless noted
inactive: [2]; 10 µM unless noted 106% and 32.6% | [3]; 10 µM unless noted 101% and 73.9% | [5]; 10 µM unless noted 105% and 40.2% | [17]; 10 µM unless noted 97.9% and 53.7%
84.8% (inactive) and -40.3% (active): [16]; 10 µM unless noted
104% (inactive) and -90.3% (active): [18]; 10 µM unless noted
94% (inactive) and -58.1% (active): [20]; 10 µM unless noted
85.5% (inactive) and -52.3% (active): [7]; 10 µM unless noted
94.4% (inactive) and -21.2% (active): [19]; 10 µM unless noted
110% (inactive) and -74.2% (active): [13]; 10 µM unless noted
active: [12]; 10 µM unless noted 2.16% | [15]; 10 µM unless noted -94.2%
101% (inactive) and -71.6% (active): [9]; 10 µM unless noted
105% (inactive) and -38.5% (active): [4]; 10 µM unless noted
101% (inactive) and -20.1% (active): [8]; 10 µM unless noted
66.8% (inactive) and -65% (active): [10]; 10 µM unless noted
104% (inactive) and -77.2% (active): [14]; 10 µM unless noted
96.7% (inactive) and -59.1% (active): [1]; 10 µM unless noted
95% (inactive) and -78% (active): [11]; 10 µM unless noted

CCOC(=O)Nc1nc2ccccc2[nH]1
103% (inactive) and 7.77% (active): [12]; 10 µM unless noted
101% (inactive) and 8.06% (active): [17]; 10 µM unless noted
inactive: [1]; 10 µM unless noted 102% and 56.7% | [2]; 10 µM unless noted 104% and 71.9% | [3]; 10 µM unless noted 107% and 72.2% | [4]; 10 µM unless noted 106% and 53.4% | [5]; 10 µM unless noted 106% and 22.4% | [6]; 10 µM unless noted 104% and 62.5% | [7]; 10 µM unless noted 95.6% and 46.8% | [8]; 10 µM unless noted 102% and 55.4% | [9]; 10 µM unless noted 98.5% and 39% | [10]; 10 µM unless noted 119% and 37.7% | [11]; 10 µM unless noted 121% and 38.4% | [13]; 10 µM unless noted 101% and 52.5% | [14]; 10 µM unless noted 110% and 64% | [15]; 10 µM unless noted 118% and 66.3% | [16]; 10 µM unless noted 115% and 48.8% | [18]; 10 µM unless noted 105% and 28.5% | [19]; 10 µM unless noted 93.2% and 58% | [20]; 10 µM unless noted 105% and 22.4%

CC(C)C(=O)Nc1ccc([N+](=O)[O-])c(C(F)(F)F)c1
inactive: [1]; 10 µM unless noted 89.5% and 93.9% | [2]; 10 µM unless noted 72.5% and 82.8% | [3]; 10 µM unless noted 104% and 113% | [4]; 10 µM unless noted 94.9% and 84.2% | [5]; 10 µM unless noted 83.8% and 109% | [6]; 10 µM unless noted 53.9% and 91.1% | [7]; 10 µM unless noted 79.2% and 79.1% | [8]; 10 µM unless noted 81.4% and 103% | [9]; 10 µM unless noted 96.4% and 87.2% | [10]; 10 µM unless noted 93.5% and 117% | [11]; 10 µM unless noted 74% and 113% | [12]; 10 µM unless noted 57.1% and 62.1% | [13]; 10 µM unless noted 83.3% and 88% | [14]; 10 µM unless noted 84.7% and 102% | [15]; 10 µM unless noted 104% | [16]; 10 µM unless noted 88.6% and 102% | [17]; 10 µM unless noted 76.7% and 92% | [18]; 10 µM unless noted 96.9% and 92.7% | [19]; 10 µM unless noted 108% and 112% | [20]; 10 µM unless noted 98.9% and 92.9%

CCc1ccccc1-n1c(N)c(C#N)c(-c2ccc(OC)c(OC)c2)c(C#N)c1=O
inactive: [1]; 10 µM 105% | [1]; 100 µM 29.3% | [2]; 10 µM 109% | [3]; 10 µM 108% | [3]; 100 µM 39.5% | [4]; 10 µM 95.2% | [5]; 10 µM 121% | [5]; 100 µM 30.1% | [6]; 10 µM 126% | [7]; 10 µM 105% | [8]; 10 µM 106% | [8]; 100 µM 79.9% | [9]; 10 µM 107% | [10]; 10 µM 138% | [10]; 100 µM 115% | [11]; 10 µM 115% | [11]; 100 µM 37.6% | [12]; 10 µM 111% | [12]; 100 µM 124% | [13]; 10 µM 103% | [14]; 10 µM 105% | [14]; 100 µM 23.3% | [15]; 10 µM 111% | [16]; 10 µM 102% | [17]; 10 µM 101% | [17]; 100 µM 19.7% | [18]; 10 µM 118% | [19]; 10 µM 128% | [19]; 100 µM 96.8% | [20]; 10 µM 112% | [20]; 100 µM 37.1%
active: [2]; 100 µM 8% | [4]; 100 µM -28.6% | [6]; 100 µM -34.6% | [7]; 100 µM -8.58% | [9]; 100 µM -9.15% | [13]; 100 µM -31.2% | [15]; 100 µM -21.6% | [16]; 100 µM 0.0621% | [18]; 100 µM -54.9%
